“And” between values parts separate entries of the source, which are not always exact repeats. Equal values may be shown once. The whole screen tested about 5,500 compounds, of which about 2,000 (36%) were called active. Inconclusive results (about 18%) are left out. Cut-off read from the data, not from the text of the source: active = normalized growth mostly below about 0.91 (no sharp cut-off); inconclusive = no clear call, values can overlap the other calls; inactive = mostly above about 0.92. The list shows a part of the results.
Assay: chemical genetic growth profiling, strain panel (AID 1159580);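 note: tested at 20 µM; growth read once vehicle control cultures reached saturation at 30 °C; 1 = growth at the plate median or of vehicle wells; lower values mean less growth of the strain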
Details: S. cerevisiae deletion strains, growth OD

Measured: normalized growth

CCCNC(C)C(=O)Nc1ccccc1C (stereo not given)
inactive: locus YAL013W, strain DEP1, hits give low values 1.01 | locus YAL021C, strain ccr4, hits give low values 1.01 | locus YAL026C, strain drs2, hits give low values 1.01 | locus YAL030W, strain snc1, hits give low values 0.995 | locus YAL040C, strain CLN3, hits give low values 1.07 | locus YBL061C, strain skt5, hits give low values 1.01 | locus YBR009C, strain hhf1, hits give low values 1.01 | locus YBR021W, strain FUR4, hits give low values 1.01 | locus YBR023C, strain chs3, hits give low values 1 | locus YBR171W, strain sec66, hits give low values 1.01 | locus YBR229C, strain ROT2, hits give low values 1.01 | locus YBR231C, strain swc5, hits give low values 1.01 | locus YBR279W, strain paf1, hits give low values 1.01 | locus YCL011C, strain gbp2, hits give low values 0.999 | locus YCL016C, strain dcc1, hits give low values 1.01 | locus YCL029C, strain bik1, hits give low values 1 | locus YCL061C, strain MRC1 (second series), hits give low values 1.01 | locus YCL061C, strain MRC1, hits give low values 0.997 | locus YCL069W, strain vba3, hits give low values 1.01 | locus YCR088W, strain abp1, hits give low values 1.01 | locus YDL005C, strain med2, hits give low values 1 | locus YDL035C, strain GPR1, hits give low values 1.01 | locus YDL040C, strain nat1, hits give low values 1.01 | locus YDL074C, strain BRE1, hits give low values 1.02 | locus YDL101C, strain DUN1, hits give low values 1.02 | locus YDL134C, strain PPH21, hits give low values 1.01 | locus YDL185W, strain tfp1, hits give low values 0.997 | locus YDL192W, strain arf1, hits give low values 0.996 | locus YDR001C, strain nth1, hits give low values 1 | locus YDR069C, strain doa4, hits give low values 1.02 | locus YDR101C, strain arx1, hits give low values 1 | locus YDR137W, strain rgp1, hits give low values 1.03 | locus YDR150W, strain NUM1, hits give low values 1.01 | locus YDR159W, strain sac3, hits give low values 1 | locus YDR162C, strain NBP2, hits give low values 1.01 | locus YDR195W, strain ref2 1.01 | locus YDR297W, strain sur2, hits give low values 1 | locus YDR318W, strain mcm21, hits give low values 0.998 | locus YDR334W, strain swr1, hits give low values 0.998 | locus YDR335W, strain msn5, hits give low values 1.01 | locus YDR363W, strain ESC2, hits give low values 1.05 | locus YDR388W, hits give low values 0.99 | locus YDR392W, strain spt3, hits give low values 1.01 | locus YDR502C, strain sam2, hits give low values 0.991 | locus YEL003W, strain gim4, hits give low values 0.998 | locus YEL037C, strain rad23, hits give low values 0.994 | locus YEL061C, strain CIN8 (second series), hits give low values 1.01 | locus YEL061C, strain CIN8, hits give low values 1.01 | locus YER002W, strain NOP16, hits give low values 0.995 | locus YER015W, strain faa2, hits give low values 0.984 | locus YER016W, strain bim1, hits give low values 0.999 | locus YER110C, hits give low values 0.991 | locus YER111C, strain swi4, hits give low values 1 | locus YER155C, strain BEM2 (second series), hits give low values 1.01 | locus YER155C, strain BEM2, hits give low values 1.01 | locus YER167W, strain BCK2, hits give low values 1 | locus YFR010W, strain ubp6, hits give low values 0.992 | locus YGL078C, strain dbp3, hits give low values 0.987 | locus YGL086W, strain mad1, hits give low values 0.993 | locus YGL167C, strain pmr1, hits give low values 1.01 | locus YGL173C, strain kem1, hits give low values 1 | locus YGL227W, strain vid30, hits give low values 1 | locus YGL240W, strain doc1, hits give low values 1.01 | locus YGL248W, strain PDE1, hits give low values 1.02 | locus YGL253W, strain hxk2, hits give low values 1.01 | locus YGR078C, strain PAC10, hits give low values 1 | locus YGR135W, strain pre9, hits give low values 0.957 | locus YGR229C, strain SMI1, hits give low values 0.99 and 1.01 | locus YGR252W, strain gcn5, hits give low values 0.911 | locus YHR013C, strain ard1, hits give low values 1.01 | locus YHR027C, strain rpn1, hits give low values 1.01 | locus YHR030C, strain SLT2, hits give low values 1.01 and 1.04 | locus YHR079C, strain IRE1 (second series), hits give low values 1.01 | locus YHR079C, strain IRE1, hits give low values 1.06 | locus YHR094C, strain hxt1, hits give low values 0.982 | locus YHR129C, strain ARP1, hits give low values 1.01 | locus YHR142W, strain chs7, hits give low values 1 | locus YHR200W, strain rpn10, hits give low values 0.999 | locus YIL066C, strain RNR3, hits give low values 1.02 | locus YIL073C, strain SPO22, hits give low values 0.989 | locus YIL125W, strain kgd1, hits give low values 0.981 | locus YIR030C, strain dcg1, hits give low values 0.994 | locus YJL092W, strain hpr5, hits give low values 1 | locus YJL095W, strain BCK1 (second series), hits give low values 1.01 | locus YJL095W, strain BCK1, hits give low values 1.02 and 1.05 | locus YJL115W, strain asf1, hits give low values 1.01 | locus YJL129C, strain trk1, hits give low values 1.01 | locus YJL134W, strain LCB3, hits give low values 1.01 | locus YJL154C, strain vps35, hits give low values 1 | locus YJL164C, strain tpk1, hits give low values 0.958 | locus YJL166W, strain qcr8, hits give low values 0.999 | locus YJL168C, strain set2, hits give low values 0.991 | locus YJL187C, strain SWE1 (second series), hits give low values 1.02 | locus YJL187C, strain SWE1, hits give low values 0.999 | locus YJR043C, strain POL32, hits give low values 1
